Source: PubChem
The entries come from a sample that favours hits as a whole.
Dicer processing = inhibitors of human Dicer processing of pre-microRNA; Q9UPY3; cat-ELCCA pre-miR-21 Dicer processing, chemiluminescence; active compounds read high; z-score at 25 µM; 47,000 tested, 6% active; in the data active = z-score above about 3, passing the limit was not always enough;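 note: plate controls were vehicle for no effect and no enzyme for full effect; higher signal means more uncleaved substrate so more Dicer inhibition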
An asterisk follows results filed as active.

SMILES	Dicer processing
CCOC(=O)Cc1cc(=O)n2[nH]c(C)nc2n1	1.6
COc1cc2c(cc1OC)/C(=C/c1cc(OC)c(OC)c(OC)c1)C(=O)N2	1.7
CSC(SC)=C(C#N)S(=O)(=O)c1ccc(Cl)cc1	3.2*
O=[N+]([O-])c1cccc(Cl)c1SCc1c(F)cccc1Cl	-0.4
COC(=O)c1nc2c(C)cccn2c1F	3.1*
CCn1c2c(c(=O)[nH]c1=O)C(c1ccc(C)cc1)C1=C(N2)c2ccccc2C1=O (stereo not given)	-0.13
O=C(Nc1ccc([N+](=O)[O-])cc1)Nc1csc(Cc2ccsc2)n1	1.9
COc1ccc(C2Nc3ccccc3-c3cc(C)nn32)cc1O (stereo not given)	3.6*
CCCC[S@](=N)(=O)CC[C@H](N)C(=O)O	0.25
CC(c1ccccc1)n1c(C2CC(=O)N(c3ccccc3)C2)nc2ccccc21 (stereo not given)	4.7*
Cc1ccc(C2C3=C(CC(C)(C)CC3=O)NC3=C2C(=O)CC(C)(C)C3)cc1	4.6*
CCCCOC(=O)C1=C(C)NC2=C(C(=O)CCC2)C1c1ccc(OC)c(OC)c1 (stereo not given)	-0.48
COc1ccc(Nc2nc(-c3ccccn3)cs2)cc1	6.4*
CC1=C(C(=O)Nc2cccc(C)n2)C(c2ccsc2)C2=C(CC(C)(C)CC2=O)N1 (stereo not given)	0.2
Cc1ccc(C2Nc3ccccc3NC3=C2C(=O)CC(c2ccc4c(c2)OCO4)C3)s1 (stereo not given)	5.4*
COc1ccc(C2CC(=O)c3cnc(N4CCN(Cc5ccc6c(c5)OCO6)CC4)nc3C2)cc1 (stereo not given)	1
CC(O)CNC(=O)C(=O)NCC1CCCO1 (stereo not given)	1.2
COCCCn1c2c(c(=O)[nH]c1=O)C(c1ccc(C)cc1)C1=C(N2)c2ccccc2C1=O (stereo not given)	-2.7
COc1ccc(C2CC(=O)C3=C(C2)Nc2ccccc2NC3c2ccc(N(C)C)cc2)cc1 (stereo not given)	1.6
Cc1nnc(N2C(=O)C(O)=C(C(=O)c3cccs3)C2c2ccc(Cl)cc2)s1 (stereo not given)	0.95
Cc1[nH]c2ccccc2c1C(=O)CSc1nnc(-c2cccs2)n1C	0.7
Cc1c(C(=O)N(Cc2cccs2)C2CCS(=O)(=O)C2)oc2ccccc12 (stereo not given)	1.7
COc1ccc(CCN=C(N)N)cc1OC	0.68
COc1ccc(C2C(C(=O)c3ccco3)=C(O)C(=O)N2c2nnc(C)s2)cc1OC (stereo not given)	0.56
Cc1c(C(=O)O)cc(-c2ccccc2)n1CCSCCO	-0.82
SMILES	Dicer processing
CSC(=NCc1c(N)cccc1F)NC#N	0.48
Cc1ccnc(NS(=O)(=O)c2ccc(F)c(C)c2)c1	-1.2
CC1(C)NC(=O)N(CC(O)CN(Cc2ccccc2)Cc2ccccc2)C1=O (stereo not given)	3*
CSc1ccc(OS(=O)(=O)c2cc(S(=O)(=O)c3ccccc3)cs2)cc1	-0.69
COc1ccc2sc(C(=O)O)c(Br)c2c1	4.3*
O=C(O)c1cc(-c2ccccn2)nc2ccccc12	-0.85
CN(C)c1ccc(C2C(C#N)=C(N)Oc3c2sc2ccccc32)cc1 (stereo not given)	6*
CC(C)NC(=O)C(=O)NCC1CCCO1 (stereo not given)	0.7
Cc1ccnc(Nc2nc(-c3ccc(O)cc3)cs2)c1	4.5
COc1ccc(C2SCCN2S(=O)(=O)c2ccc(F)cc2)cc1 (stereo not given)	1.1
COC(=O)C1=C(C)Nc2nnnn2C1c1cc(Br)ccc1OC (stereo not given)	-0.18
C(=N\Nc1nc2ccccc2s1)/c1ccco1	3.8*
Cc1ccc(/C(N)=N/OC(=O)C(C)c2ccc(CC(C)C)cc2)cc1 (stereo not given)	-1.9
NC(=O)c1c(NC(=O)c2ccc(S(=O)(=O)N3CCCC3)cc2)sc2c1CCCC2	3.4*
CCOc1cccc(=O)c2c(C)n(-c3ccc4c(c3)OCO4)c(C)c12	-1
CCCC(=O)N(c1ccc2oc(=O)sc2c1)S(=O)(=O)c1ccc(OCC)cc1	-0.94
CCOC(=O)Cc1csc(-c2ncc(C(F)(F)F)cc2OCC)n1	0.44
COCCOC(=O)C1=C(C)NC2=C(C(=O)CC(c3ccccc3)C2)C1c1ccccc1F (stereo not given)	8.1
CSc1nc2cc(C)nn2c(-c2ccc(C(C)(C)C)cc2)c1C#N	2.6
CC(C)Cn1c(NCCN(C)C)nc2c1c(=O)[nH]c(=O)n2C	4.3*
CC(C)CC(NC(=O)Cc1ccsc1)C(=O)N/N=C/c1cccs1 (stereo not given)	-2.1
CCCN1C(=O)C(O)(CC(=O)c2ccc(C)o2)c2ccccc21 (stereo not given)	-0.15
NC(N)=Nc1nc(-c2ccc([N+](=O)[O-])cc2)cs1	-1.3
Cc1sc2nc(SCC(=O)N3CCN(CCO)CC3)[nH]c(=O)c2c1C	-1.3
CC1=C(C(=O)OCC2CCCO2)C(c2coc3ccc(Cl)cc3c2=O)C2=C(CCCC2=O)N1 (stereo not given)	2.1
SMILES	Dicer processing
CCOc1ccc(S(=O)(=O)Nc2cc(Cl)c3oc4c(c3c2)C(=O)CCC4)cc1	1.2
CCN(/C=C/c1nnnn1-c1ccc(C)cc1)CC	-0.29
COc1ccc(Sc2ccccc2C(=O)O)c(C(=O)O)c1	-0.72
O=C(Nc1nccs1)c1cc2ccccc2o1	-3.5
Oc1c(C(c2ccccn2)N2CCCC2)ccc2cccnc12 (stereo not given)	0.52
CCOC(=O)/C(N=Nc1ccccc1Cl)=C(/O)CSc1nnc(C(F)(F)F)n1C	1.5
CSc1nn(-c2ccccc2)cc1/C(N)=N/OC(=O)Nc1ccc(Cl)cc1	-4.9
CCOC(=O)c1cnc(Nc2ccc(C)c(Cl)c2)nc1C(F)(F)F	-0.3
CSc1ccc(CN2CCN(S(=O)(=O)c3ccc(C)cc3)CC2)cc1	-2.1
CCN(C(=S)Nc1c(C)cccc1Cl)c1ccccc1	0.1
COc1ccccc1N1CCN(C2CCN(S(=O)(=O)c3ccc(Cl)cc3)CC2)CC1	3.6*
Cn1c(-c2ccccc2)cccc1=O	3.8*
COc1ccccc1OCCSc1nc(C)cc(=O)[nH]1	22
CN(C)/C=N/c1ncccc1OCc1ccc(Cl)c(Cl)c1	-0.64
N/C(=N\OC(=O)c1ccc(Cl)cc1)c1ccc(Oc2ccc(C(F)(F)F)cn2)cc1	1.8
Nc1nnc(-c2nonc2N)s1	-0.08
Cc1c(C)c(NC(=O)/C=C/C(=O)O)c(C)c(C)c1NC(=O)/C=C/C(=O)O	3.5*
CC1=C(C(=O)Nc2cc(C)ccn2)C(c2ccc(F)cc2)C2=C(CC(C)(C)CC2=O)N1 (stereo not given)	1.8
CCCc1cc(=O)[nH]c(/N=C(\N)Nc2ccc(F)cc2F)n1	0.38
CCOC(=O)CSc1nnc(-c2sc3nc(C)cc(C)c3c2N)n1C	-0.55
C=CCn1c(-c2ccc(N)cc2)nc2ccccc21	1.5
Cc1ccc(C)c(Cn2c(=O)c3cnc4c(c(C)nn4C)c3n2C)c1	-0.29
Cc1cc(C)c2nc(Nc3nc4ccccc4c(=O)[nH]3)nc(C)c2c1	3
CCCc1cc(=O)oc2cc(OCC(=O)OCC)ccc12	1.3
Cc1[nH][nH]c(=O)c1C(c1cccnc1)c1c(C)[nH][nH]c1=O	-6.3
SMILES	Dicer processing
O=C(NC(=O)c1c(Cl)cccc1Cl)Oc1ccc(C(F)(F)F)cc1	-0.94
CCOC(=O)COc1nsnc1N1CCOCC1	0.26
Cc1ccc(C(=O)CSc2nnc3c(n2)[nH]c2ccccc23)cc1	1.6
Cc1onc(-c2c(Cl)cccc2Cl)c1NC(=O)OCc1c(F)cccc1Cl	4*
COC(=S)NC(=O)/C=C/c1ccccc1	3.5*
O=C(Cn1c(=O)sc2ccccc21)Nc1nccs1	-1.1
